# Experimental data published in the antibiotic and cytotoxicity screens of Wong et al. (2023).
# Among all 39,000 compounds or so, about 3,300 (8.5%) were called active. For the sample, actives were picked, then their nearest neighbours and some compounds at random.
# Tested on: HepG2
# Experiment: cytotoxicity call (relative viability < 0.9)
# Details: 10 µM
row,SMILES,cytotoxicity call
1,CCC(=O)OCC(=O)C1(OC(=O)CC)C(C)CC2C3CCC4=CC(=O)C=CC4(C)C3(Cl)C(O)CC21C (stereo not drawn),inactive
2,NNC(=O)c1nnn(-c2nonc2N)c1CN1CCCCC1,inactive
3,C[C@@H]1CN([C@@H](C)CO)S(=O)(=O)c2ccc(C#CCN(C)C)cc2O[C@@H]1CN(C)Cc1ccc(F)cc1,inactive
4,O=C(C[C@@H]1C[C@@H]2c3cc(NS(=O)(=O)c4ccc(F)cc4)ccc3O[C@@H]2[C@H](CO)O1)NCc1ccc(Oc2ccccc2)cc1,inactive
5,C[C@@H]1CN([C@@H](C)CO)C(=O)c2cc(NC(=O)Nc3ccc(C(F)(F)F)cc3)ccc2O[C@@H]1CN(C)C(=O)NC1CCCCC1,active
6,C[C@H]1CCCCO[C@@H](CN(C)S(=O)(=O)c2cn(C)cn2)[C@@H](C)CN([C@@H](C)CO)C(=O)c2cc(NC(=O)Nc3ccc(C(F)(F)F)cc3)ccc2O1,active
7,CCS(=O)(=O)N1CC[C@]2(CC1)CN([C@@H](CO)c1c2c2ccc(cc2n1C)OC)C(=O)c1cccc(c1)F,inactive
8,C[C@@H]1CCCCO[C@H](CN(C)Cc2ccc3c(c2)OCO3)[C@H](C)CN([C@@H](C)CO)C(=O)c2cc(NS(=O)(=O)c3ccc(Cl)cc3)ccc2O1,active
9,CCOC(=O)Nc1nc2ccccc2[nH]1,inactive
10,COc1ccc(NC(=O)N(C)C[C@@H]2OCCCC[C@H](C)Oc3ccc(NC(=O)c4ccccc4)cc3C(=O)N([C@H](C)CO)C[C@@H]2C)cc1,inactive
11,C[C@@H]1CN([C@H](C)CO)C(=O)Cc2cc(NC(=O)CCC(F)(F)F)ccc2O[C@@H]1CN(C)Cc1ccc(C(=O)Nc2ccccc2N)cc1,inactive
12,Cc1ccc(S(=O)(=O)N(C)C[C@H]2Oc3cc(C#Cc4ccncc4)ccc3S(=O)(=O)N([C@@H](C)CO)C[C@H]2C)cc1,active
13,C[C@H](CO)N1C[C@H](C)[C@@H](CN(C)Cc2ccc(-c3ccccc3)cc2)Oc2ccc(NC(=O)CCC(F)(F)F)cc2CC1=O,inactive
14,C[C@H]1CCCCO[C@H](CN(C)Cc2ccc(Cl)c(Cl)c2)[C@@H](C)CN([C@@H](C)CO)C(=O)c2cc(NC(=O)Nc3ccc(C(F)(F)F)cc3)ccc2O1,inactive
15,CC1(C)C(=O)C=CC2(C)C1CC(=O)C1(C)C2CCC2(C)C(c3ccoc3)OC(=O)C3OC321 (stereo not drawn),active
16,C[C@H]1CN([C@@H](C)CO)C(=O)c2cc(C3=CCCCC3)cnc2O[C@@H]1CN(C)C(=O)CN1CCOCC1,inactive
17,CCCC#Cc1ccc2c(c1)O[C@H](CN(C)S(=O)(=O)c1cccc(F)c1)[C@@H](C)CN([C@H](C)CO)S2(=O)=O,inactive
18,C[C@@H]1CN([C@@H](C)CO)C(=O)Cc2cc(NC(=O)CCCN(C)C)ccc2O[C@H]1CN(C)S(=O)(=O)c1ccc(Cl)cc1,inactive
19,O=C(C[C@@H]1C[C@H]2c3cc(NC(=O)Nc4ccccc4)ccc3O[C@H]2[C@H](CO)O1)NCCN1CCCCC1,inactive
20,O=C(C[C@H]1C[C@@H]2c3cc(NS(=O)(=O)c4ccc(F)cc4)ccc3O[C@@H]2[C@H](CO)O1)NCc1ccc(Oc2ccccc2)cc1,inactive
21,NC(=O)c1cn([C@@H]2O[C@H](CO)[C@@H](O)[C@H]2O)c2ncnc(N)c2c1=O,inactive
22,CNC[C@@H]1OCCCC[C@H](C)Oc2ccc(NC(=O)c3ccncc3)cc2C(=O)N([C@@H](C)CO)C[C@@H]1C,inactive
23,C[C@@H]1CN([C@H](C)CO)C(=O)c2cc(NC(=O)Nc3ccc(C(F)(F)F)cc3)ccc2O[C@@H](C)CCCCO[C@H]1CN(C)C(=O)Nc1ccc(F)cc1,active

row,SMILES,cytotoxicity call
1,Cc1ccc(S(=O)(=O)Nc2ccc3c(c2)CC(=O)N([C@H](C)CO)C[C@H](C)[C@@H](CN(C)Cc2ccc(Oc4ccccc4)cc2)O3)cc1,inactive
2,CC1=NNC(=O)CC1,inactive
3,COc1ccc(S(=O)(=O)N(C)C[C@@H]2Oc3ccc(NS(=O)(=O)c4c(C)noc4C)cc3CC(=O)N([C@@H](C)CO)C[C@H]2C)cc1,inactive
4,CC(=O)N[C@@H](CCC(=O)O)C(=O)O,inactive
5,COc1ccc(NC(=O)Nc2ccc3c(c2)C(=O)N([C@@H](C)CO)C[C@@H](C)[C@@H](CN(C)Cc2ccccc2)OCCCC[C@H](C)O3)cc1,inactive
6,C[C@@H]1CN([C@H](C)CO)C(=O)c2cc(NC(=O)Nc3ccc(C(F)(F)F)cc3)ccc2O[C@H]1CN(C)CC1CCCCC1,active
7,C[C@@H]1CCCCO[C@@H](CN(C)Cc2ccncc2)[C@@H](C)CN([C@@H](C)CO)C(=O)c2cc(NC(=O)Cc3ccccc3)ccc2O1,inactive
8,Cc1ccc(S(=O)(=O)Nc2ccc3c(c2)C(=O)N([C@@H](C)CO)C[C@H](C)[C@H](CN(C)S(=O)(=O)c2ccc(C)cc2)OCCCC[C@H](C)O3)cc1,active
9,COc1ccc(NC(=O)N(C)C[C@H]2Oc3c(NC(=O)C4CCOCC4)cccc3C(=O)N([C@@H](C)CO)C[C@@H]2C)cc1,inactive
10,CC(Cn1cnc2c(N)ncnc21)OCP(=O)(O)O (stereo not drawn),active
11,C[C@@H]1CN([C@@H](C)CO)S(=O)(=O)c2ccc(C#Cc3ccccc3F)cc2O[C@@H]1CN(C)CC1CC1,inactive
12,C[C@@H]1CN([C@@H](C)CO)C(=O)Cc2cc(NC(=O)Nc3ccccc3)ccc2O[C@H]1CN(C)S(=O)(=O)c1cn(C)cn1,inactive
13,O=C1O[C@@H](c2ccccc2)[C@@H](c2ccccc2)N2[C@@H](c3ccc(O)cc3)[C@]3(C(=O)Nc4ccc(C#CC5=CCCCC5)cc43)[C@@H](C(=O)NC[C@H](O)c3ccccc3)[C@H]12,inactive
14,COCC(=O)Nc1ccc2c(c1)C(=O)N(C)C[C@H](OC)[C@@H](C)CN(C(=O)c1ccccc1F)[C@H](C)CO2,inactive
15,COc1ccc([Si](C)(C)[C@@H]2[C@@H](CC(=O)N3Cc4ccccc4C[C@H]3CO)O[C@]3(C(=O)N(Cc4ccc(N5C(=O)c6cccc7cccc5c67)cc4)c4ccccc43)[C@H]2C)cc1,inactive
16,C[C@@H]1CCCCO[C@@H](CN(C)C(=O)Nc2cccc3ccccc23)[C@H](C)CN([C@@H](C)CO)C(=O)c2cc(NS(=O)(=O)c3ccc(F)cc3)ccc2O1,inactive
17,Cc1noc(C)c1S(=O)(=O)N(C)C[C@@H]1Oc2ccc(NS(C)(=O)=O)cc2C(=O)N([C@@H](C)CO)C[C@@H]1C,inactive
18,COc1ccc(S(=O)(=O)Nc2ccc3c(c2)C(=O)N([C@H](C)CO)C[C@H](C)[C@@H](CN(C)C(=O)Nc2cccc4ccccc24)OCCCC[C@@H](C)O3)cc1,inactive
19,CCCCc1nc(-c2ccc(OCCCN(CC)CC)cc2)cn1-c1ccc(Oc2ccc(Cl)cc2)cc1,active
20,C[C@@H]1CCCCO[C@H](CN(C)Cc2ccc(Cl)c(Cl)c2)[C@H](C)CN([C@@H](C)CO)C(=O)c2cc(NC(=O)Nc3ccccc3)ccc2O1,active
21,C[C@H](CO)N1C[C@H](C)[C@H](CN(C)Cc2ccncc2)OCCCC[C@H](C)Oc2ccc(NC(=O)Nc3ccccc3)cc2C1=O,inactive
22,O=C(N[C@H]1C=C[C@@H](CC(=O)N2CCOCC2)O[C@@H]1CO)c1ccccn1,inactive
23,COc1ccc(S(=O)(=O)N(C)C[C@@H]2OCCCC[C@@H](C)Oc3ccc(NS(C)(=O)=O)cc3C(=O)N([C@@H](C)CO)C[C@H]2C)cc1,inactive

row,SMILES,cytotoxicity call
1,C[C@H]1CN([C@@H](C)CO)C(=O)c2cccc(NC(=O)Nc3ccc(F)cc3)c2O[C@H]1CN(C)CC1CCCCC1,inactive
2,COC(=O)C1=C2CC[C@H](CO)NC(=O)N[C@H](Cc3ccccc3)C(=O)NCc3cn(nn3)C[C@@H](Cc3ccccc3)NC(=O)c3oc(c(C(=O)OC)c3C(=O)OC)CC[C@H](CO)NC(=O)N[C@H](Cc3ccccc3)C(=O)NCc3cn(nn3)C[C@@H](Cc3ccccc3)NC(=O)C(=C1C(=O)OC)O2,inactive
3,CC(C)NC(=O)N(C)C[C@@H]1Oc2ccc(NC(=O)CCCN(C)C)cc2C(=O)N([C@H](C)CO)C[C@H]1C,inactive
4,C[C@H]1CN([C@@H](C)CO)C(=O)c2cc(NC(=O)Cn3cnnn3)ccc2O[C@H]1CN(C)Cc1ccc(C(=O)O)cc1,inactive
5,COc1ccc(CN(C)C[C@@H]2OCCCC[C@@H](C)Oc3ccc(NC(=O)Nc4ccc(F)cc4)cc3C(=O)N([C@@H](C)CO)C[C@@H]2C)cc1,inactive
6,C[C@@H]1CN([C@@H](C)CO)C(=O)c2cccc(NC(=O)Nc3ccc(C(F)(F)F)cc3)c2O[C@@H]1CN(C)C(=O)Nc1ccc(C(F)(F)F)cc1,active
7,CCS(=O)(=O)N1C[C@]2(CCN(CC2)C(=O)Cc2ccccc2)c2c(n(c3cc(ccc23)OC)C)[C@@H]1CO,inactive
8,Cc1cc(N)c2ccccc2[n+]1CCCCCCCCCC[n+]1c(C)cc(N)c2ccccc21.[Cl-].[Cl-],active
9,Cc1noc(C)c1S(=O)(=O)Nc1ccc2c(c1)C(=O)N([C@@H](C)CO)C[C@H](C)[C@H](CN(C)C(=O)Nc1ccc(F)cc1)OCCCC[C@H](C)O2,inactive
10,C[C@@H]1CN([C@@H](C)CO)C(=O)Cc2cc(NC(=O)Cn3cnnn3)ccc2O[C@H]1CN(C)C(=O)NC1CCCCC1,inactive
11,Cc1noc(C)c1S(=O)(=O)Nc1cccc2c1O[C@H](CN(C)C(=O)Nc1ccccc1)[C@H](C)CN([C@H](C)CO)C2=O,inactive
12,CC(C)=CCC/C(C)=C/CO,inactive
13,C[C@@H]1CCCCO[C@@H](CN(C)C(=O)CCC(F)(F)F)[C@@H](C)CN([C@H](C)CO)C(=O)c2cc(NS(=O)(=O)c3cccs3)ccc2O1,inactive
14,C[C@@H]1CN([C@H](C)CO)C(=O)c2cc(Br)cnc2O[C@@H]1CN(C)C(=O)Nc1ccc(F)cc1,inactive
15,C[C@@H]1CN([C@@H](C)CO)C(=O)c2cc(NC(=O)Cc3ccccc3)ccc2O[C@@H]1CN(C)S(=O)(=O)c1cccs1,inactive
16,Cc1ccc(S(=O)(=O)Nc2ccc3c(c2)C(=O)N([C@H](C)CO)C[C@@H](C)[C@H](CN(C)S(=O)(=O)c2ccc(F)cc2)OCCCC[C@@H](C)O3)cc1,inactive
17,Cc1ccc2nc(-c3ccncc3)cc(-c3ccccc3)c2c1,inactive
18,Cc1ccc(S(=O)(=O)Nc2ccc3c(c2)C(=O)N([C@H](C)CO)C[C@@H](C)[C@H](CN(C)C(=O)Nc2cccc4ccccc24)O3)cc1,active
19,CC(C)CC#Cc1ccc2c(c1)O[C@@H](CN(C)CC1CCOCC1)[C@@H](C)CN([C@H](C)CO)S2(=O)=O,inactive
20,C[C@H](CO)N1C[C@H](C)[C@H](CN(C)Cc2ccc(C(=O)Nc3ccccc3N)cc2)Oc2ccc(NC(=O)Nc3ccc4c(c3)OCO4)cc2C1=O,inactive
21,C[C@H](CO)N1C[C@H](C)[C@@H](CN(C)C(=O)Nc2cccc3ccccc23)Oc2c(NC(=O)CCCCCC(=O)Nc3ccccc3N)cccc2C1=O,inactive
22,C[C@@H]1CN([C@@H](C)CO)C(=O)c2cc(NC(=O)CCN3CCOCC3)ccc2O[C@@H]1CN(C)Cc1ccccc1,inactive
